# Measured values as given in the supplement of paper PMC8975748.
# Where a name gives a salt, the structure may show the parent alone.
# System: Saccharomyces cerevisiae BY4741 SeMeCo community
# Assay: z-score of subpopulation abundance vs DMSO median, subpopulation auxotrophic for LM; higher = larger share of this subpopulation than in DMSO controls
# Conditions: 10 µM; 24 h; SM minimal medium; subpopulation (auxotrophy): LM
# Experimental: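 Fluorescent four-plasmid SeMeCo (self-establishing metabolically cooperating S. cerevisiae BY4741 community; plasmids pH-mRuby2, pL-mWasabi, pU-eCFP, pM-TagRFP657) was grown 24 h in minimal SM medium with each Selleck FDA-approved drug at 10 µM in 384-well plates. Cells were fixed and imaged by high-content confocal microscopy. For each auxotrophic subpopulation (and the prototroph), a z-score gives the deviation from the DMSO vehicle-control population median.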
row,SMILES,z-score of subpopulation abundance
1,COc1ccc(Cl)cc1C(=O)NCCc1ccc(S(=O)(=O)NC(=O)NC2CCCCC2)cc1 [Glyburide (Glibenclamide)],1.74
2,Nc1ccc(S(=O)(=O)Nc2ccnn2-c2ccccc2)cc1 [Sulfaphenazole],-0.2
3,O=C(c1ccccc1)c1ccc2n1CCC2C(=O)O (stereo not given) [Ketorolac tromethamine salt],-0.1
4,Cc1nc(NC(=O)N2CCC[C@H]2C(N)=O)sc1-c1ccnc(C(C)(C)C(F)(F)F)c1 [Alpelisib (BYL719)],-1.01
5,CC[C@H]1OC(=O)C[C@@H](O)[C@H](C)[C@@H](O[C@@H]2O[C@H](C)[C@@H](O)[C@H](N(C)C)[C@H]2O)[C@@H](CCN2C[C@H](C)C[C@H](C)C2)C[C@@H](C)C(=O)/C=C/C(C)=C/[C@@H]1CO[C@@H]1O[C@H](C)[C@@H](O)[C@@H](OC)[C@H]1OC [Tilmicosin phosphate],-0.81
6,C=CC1=C(C(=O)O)N2C(=O)[C@@H](NC(=O)/C(=N\OCC(=O)O)c3csc(N)n3)[C@H]2SC1 [Cefixime],-0.13
7,O=C1NCC2(CCN(CCc3ccccc3)CC2)O1 [Fenspiride HCl],-0.15
8,CO/N=C(\C(=O)N[C@@H]1C(=O)N2C(C(=O)O)=C(CSC(=O)c3ccco3)CS[C@H]12)c1csc(N)n1 [Ceftiofur HCl],-0.53
9,NC(=N\CCCCCC/N=C(N)/N=C(\N)Nc1ccc(Cl)cc1)/N=C(\N)Nc1ccc(Cl)cc1 [Chlorhexidine diacetate],-0.7
10,Nc1nc(O)c2ncn(CCC(CO)CO)c2n1 [Penciclovir],-0.19
11,CC[N+](C)(C)c1cccc(O)c1 [Edrophonium chloride],-0.05
12,NC[C@@H]1O[C@H](O[C@H]2[C@@H](O)[C@H](O[C@@H]3[C@@H](O)[C@H](N)C[C@H](N)[C@H]3O[C@H]3O[C@H](CO)[C@@H](O)[C@H](O)[C@H]3N)O[C@@H]2CO)[C@H](N)[C@@H](O)[C@@H]1O [Paromomycin Sulfate],1.42
13,CN(C)CCC[C@@]1(c2ccc(F)cc2)OCc2cc(C#N)ccc21 [Escitalopram Oxalate],0.48
14,COC(=O)C1=C(C)NC(C)=C(C(=O)OC2CCCN(Cc3ccccc3)C2)C1c1cccc([N+](=O)[O-])c1 (stereo not given) [Benidipine HCl],1.8
15,COc1ccc([C@@H]2Sc3ccccc3N(CCN(C)C)C(=O)[C@@H]2OC(C)=O)cc1 [Diltiazem HCl],0.01
16,CCCCCCCCCC(=O)N[C@@H](Cc1c[nH]c2ccccc12)C(=O)N[C@H](CC(N)=O)C(=O)N[C@@H](CC(=O)O)C(=O)N[C@@H]1C(=O)NCC(=O)N[C@@H](CCCN)C(=O)N[C@@H](CC(=O)O)C(=O)N[C@H](C)C(=O)N[C@@H](CC(=O)O)C(=O)NCC(=O)N[C@H](CO)C(=O)N[C@@H]([C@H](C)CC(=O)O)C(=O)N[C@@H](CC(=O)c2ccccc2N)C(=O)O[C@@H]1C [Daptomycin],1.51
17,CCCCCCCCN=c1ccn(CCCCCCCCCCn2ccc(=NCCCCCCCC)cc2)cc1 [Octenidine Dihydrochloride],0.87
18,CCOc1cc(N)c(Cl)cc1C(=O)NCC1CN(Cc2ccc(F)cc2)CCO1 (stereo not given) [Mosapride],-0.41
19,COc1ccccc1N1CCN(CCCNc2cc(=O)n(C)c(=O)n2C)CC1 [Urapidil HCl],-0.25
20,O=C(Nc1c(Cl)cncc1Cl)c1ccc(OC(F)F)c(OCC2CC2)c1 [Roflumilast],-0.1

row,SMILES,z-score of subpopulation abundance
1,CC(C)[N+]1(C)[C@@H]2CC[C@H]1C[C@@H](OC(=O)C(CO)c1ccccc1)C2 (stereo not given in full) [Ipratropium Bromide],0.93
2,CN[C@H](CC(C)C)C(=O)N[C@H]1C(=O)N[C@@H](CC(N)=O)C(=O)N[C@H]2C(=O)N[C@H]3C(=O)N[C@H](C(=O)N[C@H](C(=O)O)c4cc(O)cc(O)c4-c4cc3ccc4O)[C@H](O)c3ccc(c(Cl)c3)Oc3cc2cc(c3O[C@@H]2O[C@H](CO)[C@@H](O)[C@H](O)[C@H]2O[C@H]2C[C@](C)(N)[C@H](O)[C@H](C)O2)Oc2ccc(cc2Cl)[C@H]1O [Vancomycin HCl],0.26
3,C1N2CN3CN1CN(C2)C3 [Methenamine],0.49
4,COc1ccc2c3c1O[C@H]1C[C@@H](O)C=C[C@@]31CCN(C)C2 [Galanthamine],0.45
5,CCC(C)n1ncn(-c2ccc(N3CCN(c4ccc(OCC5COC(Cn6cncn6)(c6ccc(Cl)cc6Cl)O5)cc4)CC3)cc2)c1=O (stereo not given) [Itraconazole],1.85
6,CC[C@@H](CO)NCCN[C@@H](CC)CO [Ethambutol 2HCl],0.23
7,CO/N=C(\C(=O)N[C@@H]1C(=O)N2C(C(=O)O)=C(CSc3nc(C)c(CC(=O)O)s3)CS[C@H]12)c1csc(N)n1 [Cefodizime Sodium],-1.04
8,NCc1ccccc1CC(=O)N[C@@H]1C(=O)N2C(C(=O)O)=C(CSc3nnnn3CC(=O)O)CS[C@H]12 [Ceforanide],1.65
9,CC(=O)OCC1=C(C(=O)O)N2C(=O)[C@@H](NC(=O)Cc3cccs3)[C@H]2SC1 [Cephalothin],0.02
10,Fc1ccc(C(c2ccc(F)cc2)N2CCN(C/C=C/c3ccccc3)CC2)cc1 [Flunarizine 2HCl],1.5
11,O=C(O)C1=C(CSc2nnnn2CS(=O)(=O)O)CS[C@@H]2[C@H](NC(=O)[C@H](O)c3ccccc3)C(=O)N12 [Cefonicid sodium],-0.87
12,CC(C(=O)O)c1ccc2c(c1)[nH]c1ccc(Cl)cc12 (stereo not given) [Carprofen],-1.27
13,c1ccc(C2CN3CCSC3=N2)cc1 (stereo not given) [Tetramisole HCl],0.13
14,CCOC(=O)C1=C[C@]2(CC)CCCN3CCc4c(n1c1ccccc41)[C@@H]32 [Vinpocetine],0.73
15,COCCOC(=O)C1=C(C)NC(C)=C(C(=O)OC/C=C/c2ccccc2)C1c1cccc([N+](=O)[O-])c1 (stereo not given) [Cilnidipine],0.12
16,CO/N=C(\C(=O)N[C@@H]1C(=O)N2C(C(=O)O)=C(CSc3nnnn3C)CS[C@H]12)c1csc(N)n1 [Cefmenoxime hydrochloride],0.27
17,CC(C)c1nc(N(C)S(C)(=O)=O)nc(-c2ccc(F)cc2)c1/C=C/[C@@H](O)C[C@@H](O)CC(=O)O [Rosuvastatin Calcium],-1.44
18,COc1ccc(CNc2nc(N3CCC[C@H]3CO)ncc2C(=O)NCc2ncccn2)cc1Cl [Avanafil],-0.5
19,C/C=C1\[C@H]2C=C(C)C[C@]1(N)c1ccc(=O)[nH]c1C2 [(-)-Huperzine A (HupA)],-0.7
20,CN(C)CC(c1ccc(O)cc1)C1(O)CCCCC1 (stereo not given) [Desvenlafaxine],-0.57
